L3MBTL1 inh: qHTS Assay for the Inhibitors of L3MBTL1; Lethal(3)malignant brain tumor-like protein 1 (Homo sapiens), Q9Y468; AlphaScreen L3MBTL1–H3K9me1 peptide binding; Potency, µM (top dose mostly 57.1 µM), for the others: at the highest dose activity, negative = inhibition, usual class: inhibitors; actives 0.66% (n = 230,000); also: nearly all actives have a fitted effect of over 60% in size
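First, the protein-peptide complex forms for 30 min at room temperature (L3MBTL1 50 nM, biotinylated H3K9me1 peptide 75 nM). Next, compounds are pin-transferred and incubated 30 min. Finally, AlphaScreen beads are added and read after 30 min.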
RECQ1 inh-1: qHTS Assay for Inhibitors of RecQ-Like Dna Helicase 1 (RECQ1); Potency, µM (titrated, usually from 57.3 µM), inactives show at the highest dose activity, negative = inhibition, hits mostly inhibitors; actives 0.54% (n = 240,000); AID 2549, 2010; RECQ1 DNA unwinding, red fluorescence kinetic read;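 also: plate controls were vehicle for no effect and no enzyme for full effect; nearly all actives have a fitted effect of over 30% in size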
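50 nM RECQ1T1 preincubated 15 min with compound in Tris pH 8.0 buffer with MgCl2, DTT, Tween-20 and 2.5 ug/ml poly(dI-dC); started with 200 nM TAMRA/BHQ-2 forked duplex and 2 mM ATP. Unwinding read as fluorescence (525/598 nm), two reads 2 h apart.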
BLM helicase inh: qHTS Assay for Inhibitors of Bloom's syndrome helicase (BLM). RecQ-like DNA helicase BLM (Homo sapiens), P54132. recombinant BLM DNA unwinding, fluorescence dequenching. Potency, µM (top dose mostly 56.1 µM), for inactives: top-dose activity change, negative = inhibition, usual class: inhibitors. actives 0.2% (n = 350,000);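 also: plate controls were vehicle for no effect and no enzyme for full effect; nearly all actives have a fitted effect of over 35% in size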
APE1 inh: qHTS Assay for Inhibitors of the Human Apurinic/apyrimidinic Endonuclease 1 (APE1); recombinant APE1, TAMRA/BHQ-2 abasic DNA cleavage fluorescence; Potency, µM (titrated, usually from 65.8 µM), without a hit: at the top dose activity change, negative = inhibition, actives largely listed as inhibitors; actives 0.35% (n = 350,000); AID 2517, 2012;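 also: plate controls were vehicle for no effect and reference inhibitor for full effect; nearly all actives have a fitted effect of over 55% in size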
Target sequence (P27695 whole entry, looked up): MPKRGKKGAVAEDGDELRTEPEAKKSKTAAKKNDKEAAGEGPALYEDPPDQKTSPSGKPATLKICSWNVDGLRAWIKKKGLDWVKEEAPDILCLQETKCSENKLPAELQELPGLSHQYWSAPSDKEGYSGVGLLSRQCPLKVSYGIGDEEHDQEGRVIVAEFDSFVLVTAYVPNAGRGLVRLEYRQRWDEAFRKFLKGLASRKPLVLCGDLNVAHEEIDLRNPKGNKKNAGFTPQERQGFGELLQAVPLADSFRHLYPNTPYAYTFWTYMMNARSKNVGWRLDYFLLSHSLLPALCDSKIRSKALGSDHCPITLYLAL
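APE1 at 0.75 nM final was preincubated with compound 15 min at room temperature, then 50 nM double-stranded THF abasic-site substrate (5'-TAMRA/3'-BHQ-2) was added. Fluorescence (ex 525/em 598 nm) was read kinetically; third-minus-first read gave activity.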
RECQ1 conf: Confirmation qHTS Assay for Inhibitors of RecQ-Like Dna Helicase 1 (RECQ1). RECQ1 helicase DNA unwinding, fluorescence. actives 28% (n = 610). AID 2708, 2010. shares compounds with RECQ1 inh-1. Potency, µM (highest dose often 229 µM), without a hit: at the highest dose activity change, negative = inhibition, actives largely listed as inhibitors; also: nearly all actives have a fitted effect of over 45% in size
RECQ1 ADP FP: Counterscreen for RECQ1 Inhibitors: ADP Fluorescence Polarization Displacement Assay; shares compounds with RECQ1 inh-1; ADP fluorescence polarization displacement counterscreen; Potency, µM (top dose mostly 228 µM), for inactives: at the top dose activity change, negative = inhibition, actives largely listed as inhibitors; actives 27% (n = 530); AID 2711, 2010; also: nearly all actives have a fitted effect of over 45% in size
RECQ1 inh-2: Confirmation qHTS Assay for Inhibitors of RecQ-Like Dna Helicase 1 (RECQ1) - Round 2 Cherry Picks; shares compounds with RECQ1 inh-1; recombinant RECQ1 DNA unwinding, red fluorescence; Potency, µM (highest dose often 119 µM), inactives show at the top dose activity, negative = inhibition, usual class: inhibitors; actives 15% (n = 1,100); also: nearly all actives have a fitted effect of over 50% in size
The depositor's hits bear a star; ! = not confirmed by another sample; [ ] = remark or other dose. Only some compounds are listed: those with a hit (about 0.78% of all), similar ones and a draw of the others. Calls follow the shape of the dose curve; as a rule, active = well fitted curve in the direction sought with a large enough effect; inconclusive = small, poorly fitted or top-dose-only effect, or another doubt; inactive = no such curve, though single readings can be large; an effect the other way counts as inactive or inconclusive. Unless noted, % is scaled to controls: 0 for no effect and ±100 for the full control effect; potency is read from the fitted curve at half-maximal effect.

How did COc1ccc(NS(=O)(=O)c2ccc(O)c(NC(=O)c3cc4c(C)nn(-c5ccc(F)cc5)c4s3)c2)cc1 do in these assays?
L3MBTL1 inh: -14.9%; RECQ1 inh-1: inconclusive; BLM helicase inh: 28.2µM*; APE1 inh: inconclusive; RECQ1 inh-2: inconclusive

How did c1nc(NC2CCCCC2)c2[nH]cnc2n1 do in these assays?
L3MBTL1 inh: -4.1%; RECQ1 inh-1: -1.8%; BLM helicase inh: -0.2%; APE1 inh: 2.1%

Results for O=C(/C=C/c1ccc2c(c1)OCO2)Nc1nc(-c2ccccc2)cs1 ?
L3MBTL1 inh: 3.3%; RECQ1 inh-1: 1.41µM*; BLM helicase inh: -10.9%; APE1 inh: 8.9%; RECQ1 conf: -3.2%[114 µM]; RECQ1 ADP FP: 6.4%[91.9 µM]; RECQ1 inh-2: inconclusive

What do the screens show for `CC(=O)Oc1ccc2ccccc2c1C(NC(=O)Cc1ccccc1)c1ccc(Cl)cc1` (configuration not stated)?
L3MBTL1 inh: -1.7%; RECQ1 inh-1: inconclusive; BLM helicase inh: -11.7%; APE1 inh: 8.5%; RECQ1 inh-2: -13.4%

How did O=C1ON=C(c2ccccc2)/C1=C/c1ccco1 do in these assays?
L3MBTL1 inh: 28.2µM*; RECQ1 inh-1: inconclusive; BLM helicase inh: 1.8%; APE1 inh: inconclusive; RECQ1 inh-2: -24.7%

What do the screens show for `C=CCOc1c(Cl)cc(CNc2ccc(C)c(Cl)c2)cc1OC`?
RECQ1 inh-1: -6.2%; BLM helicase inh: -12.0%; APE1 inh: -7.4%

Results for CCOc1ccc(/C=c2\sc3nc(-c4ccco4)nn3c2=O)cc1OCC ?
L3MBTL1 inh: -16.0%; RECQ1 inh-1: inactive; BLM helicase inh: 0.9%; APE1 inh: 15.7%

How did OC1OC[C@H](O)[C@H](O)[C@H]1O (some centres not stated) do in these assays?
RECQ1 inh-1: -1.5%; BLM helicase inh: -0.5%; APE1 inh: inconclusive

What do the screens show for `CC(=O)NC1=NN(C(C)=O)C(C)(c2ccc3ccccc3c2)S1` (configuration not stated)?
L3MBTL1 inh: 2.5%; RECQ1 inh-1: 0.3%; BLM helicase inh: -4.6%; APE1 inh: 11.2%

How did CC1CCc2c(sc(NC(=O)c3ccco3)c2C(=O)O)C1 (configuration not stated) do in these assays?
BLM helicase inh: -0.8%; APE1 inh: 85.8%

What do the screens show for `CCC1=NN2C(=N)/C(=C\c3ccc(SCc4ccco4)o3)C(=O)N=C2S1`?
RECQ1 inh-1: 22.4µM*; BLM helicase inh: inconclusive; APE1 inh: inconclusive; RECQ1 inh-2: -30.4%

Results for Cc1cc2cc(CNS(=O)(=O)c3ccccc3)ccc2n1C ?
RECQ1 inh-1: inconclusive; BLM helicase inh: -12.4%; APE1 inh: 5.6%; RECQ1 inh-2: inconclusive

Results for O=C(O)CCC(=O)N1CCc2cc(S(=O)(=O)NC3CCCC3)ccc21 ?
L3MBTL1 inh: 4.9%; RECQ1 inh-1: -8.3%; BLM helicase inh: -0.5%; APE1 inh: 17.9%; RECQ1 conf: 10.2%; RECQ1 ADP FP: -3.2%

How did CCOC(=O)c1ccc(N2C(=O)c3n[nH]c(-c4ccco4)c3C2c2ccccc2OC)cc1 (configuration not stated) do in these assays?
BLM helicase inh: -15.6%

What do the screens show for `Cc1ccc(SCC(=O)Nc2cccc(C)c2)cc1`?
L3MBTL1 inh: 32.9%; RECQ1 inh-1: 25.1µM*; BLM helicase inh: -0.2%; APE1 inh: -2.0%; RECQ1 inh-2: -11.9%

What do the screens show for `O=S(=O)(c1ccc2nc(-c3ccco3)c(-c3ccco3)nc2c1)N1CCOCC1`?
L3MBTL1 inh: -88.4%; RECQ1 inh-1: 31.6µM*; BLM helicase inh: 14.1µM*; APE1 inh: inconclusive; RECQ1 inh-2: 14.9%

How did COC(=O)c1sc(-c2ccccc2)cc1NC(C)=O do in these assays?
L3MBTL1 inh: 29.7%; RECQ1 inh-1: -2.0%; BLM helicase inh: -2.9%; APE1 inh: -7.0%

What do the screens show for `O=C(CSc1nc(-c2ccc(F)cc2)nc2c1Cc1ccccc1O2)Nc1ccc(F)cc1`?
APE1 inh: 14.5%

Results for CCc1nc(SCC(=O)N2CCN(c3ccccc3)CC2)c2c(=O)n(C)c(=O)n(C)c2n1 ?
L3MBTL1 inh: 9.8%; RECQ1 inh-1: inactive; BLM helicase inh: -4.2%; APE1 inh: 18.0%

What do the screens show for `O=C(O)CC(SCC(=O)NC1CCCc2ccccc21)C(=O)O` (configuration not stated)?
L3MBTL1 inh: -3.1%; RECQ1 inh-1: 7.2%; BLM helicase inh: 1.3%; APE1 inh: -2.2%; RECQ1 conf: 1.3%; RECQ1 ADP FP: 5.7%

How did O=C(O)c1ccc(Cl)c(NC(=O)C2CCCN2S(=O)(=O)c2cccc3nsnc23)c1 (configuration not stated) do in these assays?
L3MBTL1 inh: 9.6%; RECQ1 inh-1: -1.9%; BLM helicase inh: 0.9%; APE1 inh: -2.3%; RECQ1 conf: 0.7%; RECQ1 ADP FP: 1.4%

How did CC1=NN(c2ccccc2)C(=O)/C1=C/C=C/c1ccccc1 do in these assays?
L3MBTL1 inh: inconclusive; RECQ1 inh-1: -7.1%; BLM helicase inh: -11.4%; APE1 inh: -1.3%

How did CC1(OC(=O)c2ccco2)C(=O)C=C2C=C(C3CC3)OC=C2C1=O (configuration not stated) do in these assays?
RECQ1 inh-1: -6.2%; BLM helicase inh: -2.5%; APE1 inh: -4.7%

Results for COc1cc(N2CCCC2)c(OC)cc1/C=C(/C#N)c1cccc(F)c1 ?
RECQ1 inh-1: 3.98µM*; BLM helicase inh: -12.1%; APE1 inh: -6.6%; RECQ1 conf: inconclusive; RECQ1 ADP FP: inconclusive

What do the screens show for `Oc1cc2c(cc1O)[C@@H]1c3ccc(O)c(O)c3OC[C@]1(O)C2`?
RECQ1 inh-1: 12.6µM*; BLM helicase inh: -18.4%; APE1 inh: 3.16µM*; RECQ1 inh-2: inconclusive

How did O=C(O)c1ccc(CN2C(=O)CSC2=S)cc1 do in these assays?
L3MBTL1 inh: inconclusive; RECQ1 inh-1: 15.8µM*; BLM helicase inh: -2.2%; APE1 inh: inconclusive; RECQ1 conf: -1.0%[114 µM]; RECQ1 ADP FP: 47.6%[91.9 µM]; RECQ1 inh-2: -21.8%
